From PubChem BioAssay
HCMV inh = blocks human cytomegalovirus replication | HFF cells, HCMV-luciferase reporter, 72 h; active compounds read low | actives 4.5% (n = 410,000) | activity change, negative = inhibition, % at 57.5 µM; in the data active means activity change below about -60%; inconclusive means no clear call, values can overlap the other calls; inactive means above about -39%
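Luciferase read-out from HCMV-luciferase-infected HFFs (MOI 1 PFU/cell) 72 h post infection at 37C; compounds added after 16 h cell attachment; activity normalized between buffer-only basal and Salinomycin (10uM) inhibitor controls.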
Pf growth 48h = P. falciparum growth inhibition at 48 hours (one generation); P. falciparum luciferase growth in erythrocytes, 48 h; Potency, µM (series often up to 28.7 µM), hits mostly inhibitors; actives 5.9% (n = 310,000)
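Cell-based growth assay: transgenic P. falciparum expressing firefly luciferase, cultured in red cells within RPMI 1640 containing 0.5% w/v Albumax, 24 mM bicarbonate and gentamycin. A drop in luciferase activity indicates inhibition.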
Shiga toxin inh = blocks Shiga toxin action in Vero cells; Vero cells, Shiga toxin protein synthesis inhibition reporter; inhibition, % at 38.7 µM; actives 9.2% (n = 290,000); AID 2315; in the data active means inhibition mostly above about 28%, no sharp cut-off; inactive means mostly below about 43%
Pf growth 96h = P. falciparum growth inhibition at 96 hour, primary screen for plastid delayed-death inhibitors; actives 6.9% (n = 320,000); AID 504834; Potency, µM (doses to about 28.7 µM), actives largely listed as inhibitors; P. falciparum luciferase reporter growth, 96 h
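Parasite growth measured via integrated firefly luciferase reporter in P. falciparum. Infected erythrocytes at 2% hematocrit, 0.05% parasitemia final were treated 96 hours at 37 C under 5% CO2, and luminescence was read.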
Cycloheximide cs = counter-screen for Shiga toxin inhibitors: cycloheximide protein synthesis inhibition | cell reporter, cycloheximide protein synthesis inhibition counterscreen | max response, % | actives 12% (n = 300,000) | AID 2314; in the data active means max response mostly above about 13%, no sharp cut-off; inactive means mostly below about 14%; further: read at 38.3 µM for the half of the compounds with a filed dose
Each line names hits and unclear results; the compound was inactive in the other large screens. This is a sample that favours compounds with a hit; in the whole collection about 20% have one here. Unless noted, the call rests on the fitted dose curve; in most records, active means well fitted inhibition curve with a large enough effect; inconclusive means small, poorly fitted or top-dose-only effect, or another doubt; inactive means no such curve, though single readings can be large or run the other way.

O=C(c1cc(-c2ccc(Br)cc2)n[nH]1)N1CCN(C(=O)c2ccccc2Br)CC1	HCMV inh inconclusive, Pf growth 48h 9.3µM
COCCn1c(SCC(=O)N2CCCC2)nnc1-c1ccoc1C	Shiga toxin inh 82, Pf growth 96h inconclusive
O=C(NCc1ccco1)c1ccc2c(c1)N(Cc1ccc(Cl)cc1)C(=O)c1ccccc1S2(=O)=O	none (no result: Pf growth 48h, Shiga toxin inh, Pf growth 96h, Cycloheximide cs)
Cc1ccc(-c2nc3ccccc3[nH]2)cc1NC(=O)/C=C/c1ccco1	Pf growth 48h inconclusive, Shiga toxin inh 177, Pf growth 96h inconclusive, Cycloheximide cs 85
O=S(=O)(c1cccnc1)N1CCn2cccc2C1c1ccccc1F (stereo not given)	none (no result: Shiga toxin inh, Cycloheximide cs)
COc1ccc(C2Nc3ccccc3C(=O)N2Cc2ccccc2)cc1CN1CCOCC1 (stereo not given)	Pf growth 48h 8.28µM, Pf growth 96h 13.1µM
NC(=O)NNC(=S)Nc1cccc2ccccc12	none
Cc1cc(-n2c(C)cc(C(=O)CSc3ncnc4ccccc34)c2C)no1	HCMV inh -78.3, Pf growth 96h inconclusive
CNC(=S)N1C2CCCC1CC(NC(=O)c1ccc(C)cc1)C2 (stereo not given)	none (no result: Pf growth 48h, Shiga toxin inh, Pf growth 96h, Cycloheximide cs)
CC(C)CCCC(C)NS(=O)(=O)Cc1ccccc1 (stereo not given)	none (no result: Pf growth 96h)
CCOC(=O)c1cnc2c(C(F)(F)F)cccc2c1NCCCN1CCOCC1	Pf growth 48h 5.22µM
COc1cc(C)nc(N2CCC(C(N)=O)CC2)n1	Pf growth 96h 9.3µM
Cc1ccc(NC(=O)C(C)Sc2nnc(C)n2C)cc1 (stereo not given)	none (no result: Shiga toxin inh)
Cc1cc(-n2c(C)cc(C(=O)CSc3nnnn3-c3ccc(Cl)cc3)c2C)no1	HCMV inh inconclusive, Pf growth 48h 11.7µM, Pf growth 96h 11.7µM
Cc1ccc(Cl)cc1N1CCN(C(c2cccnc2)c2nnnn2C2CCCCC2)CC1 (stereo not given)	Pf growth 48h inconclusive
COc1ccc([C@H]2[C@H](C(=O)OC(C)(C)C)N3N=Cc4ccccc4C3C23C(=O)c2ccccc2C3=O)c(OC)c1 (stereo not given in full)	Pf growth 48h 2.9µM, Shiga toxin inh 45, Pf growth 96h 1µM, Cycloheximide cs 18
CCOC(=O)c1c[nH]c2cc(OCC(C)C)c(OCC(C)C)cc2c1=O	Pf growth 48h 0.054µM, Pf growth 96h 0.038µM (no result: HCMV inh, Shiga toxin inh, Cycloheximide cs)
CCn1c(=O)n(-c2ccc(Cl)cc2)c(=O)c2c3c(sc21)COC(C)(C)C3	Pf growth 48h inconclusive, Pf growth 96h 7.4µM
CSc1ccc(CNCC(O)c2ccccc2)cc1 (stereo not given)	Pf growth 48h inconclusive, Cycloheximide cs 22.1
CCn1ccc(=N)cc1	Pf growth 48h inconclusive, Pf growth 96h 11.7µM
COc1cccc(NC(=O)c2ccccc2)c1	none (no result: Shiga toxin inh, Cycloheximide cs)
CC(=O)c1ccc(N2CCN(C(=O)CCc3nnc4n(C)c(=O)c5sccc5n34)CC2)cc1	none (no result: Pf growth 48h, Shiga toxin inh, Pf growth 96h, Cycloheximide cs)
CCCN1C(=O)/C(=C/c2ccco2)SC1=Nc1ccc(OC)cc1	Pf growth 48h 10µM, Pf growth 96h inconclusive (no result: HCMV inh)
CC(C)(C)C1=NN(C(=O)c2ccccc2)C(O)(C(C)(C)C)C1 (stereo not given)	Shiga toxin inh 34.3, Pf growth 96h inconclusive, Cycloheximide cs 13.0
CCN(CC)S(=O)(=O)c1ccc(OC(C)C)c(NC(=O)c2c3c(nc4ccccc24)CCN(Cc2ccccc2)C3)c1	Pf growth 48h 2.6µM, Pf growth 96h 2.9µM
COc1ccc(S(=O)(=O)Nc2cccc(-c3ccc(N4CCCCCC4)nn3)c2)c(OC)c1	Shiga toxin inh 60, Pf growth 96h inconclusive, Cycloheximide cs 53
COc1ccccc1-c1nn2c(=O)cc(C)nc2s1	none (no result: Pf growth 96h)
Cc1cc(=O)n2nc(N3CCC(C(=O)NCc4ccccc4F)CC3)sc2n1	HCMV inh inconclusive, Pf growth 96h inconclusive
C/C(=N\NC(N)=S)C1=CCC2C3CC[C@H]4CC(O)CC[C@]4(C)C3CC[C@]12C (stereo not given in full)	Pf growth 96h 11.7µM (no result: Pf growth 48h)
O=C(CCCn1c(=O)c2ccccc2n(CC(=O)Nc2ccc(F)cc2F)c1=O)NCc1ccccc1Cl	none (no result: Pf growth 48h, Shiga toxin inh, Pf growth 96h, Cycloheximide cs)
COCCN(C(=S)Nc1cccc(OC)c1)C1CCN(C(C)=O)CC1	none
COc1ccc(-c2noc(-c3ccc(NCC4CCCO4)c([N+](=O)[O-])c3)n2)cc1 (stereo not given)	none (no result: Pf growth 48h, Shiga toxin inh, Pf growth 96h, Cycloheximide cs)
CCOc1ccc2nc(NC(=O)CSc3ccc(Cl)cc3)sc2c1	Pf growth 48h inconclusive (no result: Pf growth 96h)
Cc1cnc(C(=O)OCC(=O)c2cccc3ccccc23)cn1	none (no result: Shiga toxin inh, Cycloheximide cs)
COc1ccc(/C(C)=N\NS(=O)(=O)c2ccccc2)cc1OC	none
CCOc1ccc(N2C(=O)/C(=C/c3ccco3)C(=O)NC2=S)cc1	Pf growth 96h inconclusive (no result: HCMV inh, Shiga toxin inh)
CCc1ccc(S(=O)(=O)c2cn(C)c3cc(F)c(F)cc3c2=O)cc1	none (no result: Pf growth 48h, Shiga toxin inh, Pf growth 96h, Cycloheximide cs)
Cc1ccnc(NC(=O)Nc2ccc(F)cc2)c1	Shiga toxin inh 68.8, Cycloheximide cs 34.6
CCOC(=O)N1C2=NC(C(=O)OC)=C(C(=O)OC)[C@@H]3N(C)c4ccccc4[C@]23C[C@H]1C(=O)OC	Cycloheximide cs 22.6
CCOC(=O)c1cnc2c(c(C)nn2CC)c1NCCN1CCOCC1	Pf growth 96h 11.7µM
O=c1ncn(-c2cccc(F)c2)c2ncccc12	Cycloheximide cs 14 (no result: Pf growth 96h)
NN/C(=C\[N+](=O)[O-])Nc1ccc(Cl)cc1	none
CCOC(=O)c1cc(OC(=O)c2ccc(Cl)cc2)n(-c2ccccc2)n1	none (no result: Pf growth 48h, Shiga toxin inh, Pf growth 96h, Cycloheximide cs)
Cc1nc(N2CCOCC2)nc(N2CCCCC2C)c1[N+](=O)[O-] (stereo not given)	Pf growth 48h inconclusive, Pf growth 96h inconclusive
C#CCSc1nnc(-c2ccc(OC)cc2)o1	Cycloheximide cs 36.9 (no result: Pf growth 48h)
COC(=O)CCCC(=O)NC(C)c1cnn(-c2ccccc2C)c1C (stereo not given)	HCMV inh inconclusive, Pf growth 96h 13µM
O=C(COC(=O)c1ccco1)NCc1ccc(F)cc1	none
Nc1nnnn1/N=C/c1ccc(Br)cc1	none
CCCOc1ccc(C(O)C(CN2CCOCC2)c2ccccc2)cc1 (stereo not given)	HCMV inh inconclusive, Pf growth 48h 8.3µM, Pf growth 96h 8.3µM
COc1ccc(Br)cc1/C=N/NC(=O)C[n+]1ccccc1	none
COCCN1CCCC(CNCc2cn(C)nc2-c2ccc(Oc3ccccc3)cc2)C1 (stereo not given)	HCMV inh inconclusive, Pf growth 48h 6.57µM, Pf growth 96h inconclusive
Cc1cc(NC(=O)CN2CCN(c3ccc(O)cc3)CC2)no1	Pf growth 48h inconclusive, Pf growth 96h 9.3µM
COc1ccccc1NS(=O)(=O)c1cccc(C(=O)NN=C2CCCC2)c1	none
CC[C@H](C)[C@H](NC(=O)OCc1ccccc1)C(=O)OCC(=O)Nc1ccc(N2CCOCC2)cc1	none (no result: Shiga toxin inh, Cycloheximide cs)
Cc1ccc(-c2nc(CSCC(=O)NCC3CCCO3)c(C)o2)cc1 (stereo not given)	Pf growth 96h inconclusive
